This note sets out measurements from PubChem BioAssay (Tox21).

Test [1] is described as follows: qHTS assay to identify small molecule antagonists of the sonic hedgehog signaling (Shh) pathway (AID 1259369; calls by dose curve; also: nearly all actives have a fitted effect of over 45% in size; also: potency is read from the fitted curve at half-maximal effect). The procedure, abridged:
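NIH/3T3 stable Gli1-Luc clone, 2,000 cells/well, 4hr settle; cpd + conditioned medium 24hr; Luc reagent 30min RT; luminescence.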

The target in test [2] is Estrogen receptor beta (Homo sapiens) (UniProt Q92731). The test is described as follows: qHTS assay to identify small molecule agonists of the estrogen receptor beta (ER-beta) signaling pathway (AID 1259377; active = well fitted activation curve with a large enough effect in the signal ratio in the repeat runs, not every such curve was filed as active; the % refers to the signal ratio). The procedure, abridged: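 Screening used GripTite ER-beta-UAS-bla cells held in 2% charcoal-stripped FBS medium. After overnight (16 hr) compound incubation at 37C, beta-lactamase activity was detected with a FRET substrate by fluorescence.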
Sequence of Estrogen receptor beta (Homo sapiens) (Q92731 whole entry, looked up): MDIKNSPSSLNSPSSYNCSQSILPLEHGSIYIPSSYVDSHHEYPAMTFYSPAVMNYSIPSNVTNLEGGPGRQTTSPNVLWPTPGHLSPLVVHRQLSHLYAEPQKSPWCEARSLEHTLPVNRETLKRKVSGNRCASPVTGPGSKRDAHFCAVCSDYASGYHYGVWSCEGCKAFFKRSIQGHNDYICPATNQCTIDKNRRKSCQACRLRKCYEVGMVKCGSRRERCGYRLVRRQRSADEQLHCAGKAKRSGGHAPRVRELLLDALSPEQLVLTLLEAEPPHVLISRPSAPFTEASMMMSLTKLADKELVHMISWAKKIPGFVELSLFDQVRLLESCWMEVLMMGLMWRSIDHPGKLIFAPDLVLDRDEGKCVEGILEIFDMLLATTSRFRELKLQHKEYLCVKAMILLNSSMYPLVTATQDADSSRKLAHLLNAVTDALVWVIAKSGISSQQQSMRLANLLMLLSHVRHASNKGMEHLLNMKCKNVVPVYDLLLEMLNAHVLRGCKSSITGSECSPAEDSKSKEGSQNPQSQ
(Quantitative high-throughput screening tests each substance at several concentrations.)

Test [3] has the same target. The test is described as follows: qHTS assay to identify small molecule antagonists of the estrogen receptor beta (ER-beta) signaling pathway (AID 1259378; active = well fitted inhibition curve with a large enough effect in the signal ratio in the repeat runs, not every such curve was filed as active; the % refers to the signal ratio; also: potency is read from the fitted curve at half-maximal effect). In outline:
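ER-beta-UAS-bla HEK293T cells in 2% charcoal-stripped FBS medium treated with compound plus 1nM final 17-beta-estradiol for 16 hr at 37C. Beta-lactamase reporter read by FRET substrate fluorescence after 2 hours at room temperature.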

Test [4] can be described thus: qHTS assay to identify small molecule agonists of the androgen receptor (AR) signaling pathway in the presence of an antagonist - cell viability counter screen (AID 1259379). Also: nearly all actives have a fitted effect of over 25% in size. Also: potency is read from the fitted curve at half-maximal effect. In outline: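 MDA-kb2 viability measured by CellTiter-Fluor fluorescence in the same wells as the luciferase signal; nilutamide 3.0uM final; 15-point compound titration; 16 hr at 37C.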
The nature of test [5]: qHTS assay to identify small molecule agonists of the estrogen receptor beta (ER-beta) signaling pathway - cell viability counter screen (AID 1259380). Also: nearly all actives have a fitted effect of over 30% in size. Also: potency is read from the fitted curve at half-maximal effect. The procedure, abridged: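 Measured: luminescence from CellTiter-Glo after 30 min at room temperature, added to wells already read for the LiveBLAzer FRET reporter (2 hr substrate); ER-beta-UAS-bla HEK293T cells had 16 hr compound treatment at 37C, 5% CO2.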

Test [6] is described as follows: qHTS assay to identify small molecule antagonists of the estrogen receptor beta (ER-beta) signaling pathway - cell viability counter screen (AID 1259382). Also: nearly all actives have a fitted effect of over 55% in size. Also: potency is read from the fitted curve at half-maximal effect. In outline: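 Readout: luminescence, CellTiter-Glo, same wells as bla assay. System: ER-beta-UAS-bla GripTite HEK293T, 2% charcoal-stripped FBS. Exposure: compounds plus 1nM 17-beta-estradiol, 16 hr, 37C.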
Test [7] can be described thus: qHTS assay to identify small molecule agonists or antagonists of the thyroid stimulating hormone receptor (TSHR) signaling pathway - wild type cell line counter screen (AID 1259384; calls by dose curve). The procedure, abridged:
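Wild-type Hek293 cells, 800/well, 18 h at 37C, then compound with Ro20-1724 for 30 min RT. cAMP by HTRF (cAMP-d2/anti-cAMP cryptate), 1 h RT, fluorescence read. 15 concentrations, triplicates.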

The target of test [8] is Thyrotropin receptor (Homo sapiens) (UniProt P16473). The test is described as follows: qHTS assay to identify small molecule antagonists of the thyroid stimulating hormone receptor (TSHR) signaling pathway (AID 1259385; calls by dose curve; also: nearly all actives have a fitted effect of over 20% in size). In outline:
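TSHR-HEK293 cells (800/well) plated 18 h, then compounds with Ro20-1724 and TSH at 1.5 ng/mL final, 30 min at room temperature. cAMP quantified by HTRF (cAMP-d2/anti-cAMP-cryptate, 1 h); 15 concentrations in triplicate.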

Test [9] can be described thus: qHTS assay to identify small molecule agonists of the estrogen receptor alpha (ER-alpha) signaling pathway in the presence of an antagonist - cell viability counter screen (AID 1259386).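 Also: cells exposed to compounds for 22 h at 37 °C before the viability read; nearly all actives have a fitted effect of over 30% in size.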 Also: potency is read from the fitted curve at half-maximal effect. In outline: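 The test measures whether compounds kill ER-alpha reporter cells (VM7Luc4E2) under antagonist co-treatment (ICI-182,780, 10.0nM). Fluorescence from CellTiter-Fluor is read after a 22hr exposure.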

Test [10] deals with Progesterone receptor (Homo sapiens) (UniProt P06401). The test is described as follows: qHTS assay to identify small molecule agonists of the progesterone receptor (PR) signaling pathway (AID 1346784; calls by dose curve; also: nearly all actives have a fitted effect of over 30% in size). The procedure, abridged: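 Seed PR-UAS-bla HEK 293T cells (2% charcoal-stripped FBS), incubate 6 hr at 37C; add compounds in DMSO, 16 hr at 37C; add LiveBLAzer B/G substrate, 2 hr RT; read fluorescence intensity.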
Sequence of Progesterone receptor (Homo sapiens) (P06401 whole entry, looked up): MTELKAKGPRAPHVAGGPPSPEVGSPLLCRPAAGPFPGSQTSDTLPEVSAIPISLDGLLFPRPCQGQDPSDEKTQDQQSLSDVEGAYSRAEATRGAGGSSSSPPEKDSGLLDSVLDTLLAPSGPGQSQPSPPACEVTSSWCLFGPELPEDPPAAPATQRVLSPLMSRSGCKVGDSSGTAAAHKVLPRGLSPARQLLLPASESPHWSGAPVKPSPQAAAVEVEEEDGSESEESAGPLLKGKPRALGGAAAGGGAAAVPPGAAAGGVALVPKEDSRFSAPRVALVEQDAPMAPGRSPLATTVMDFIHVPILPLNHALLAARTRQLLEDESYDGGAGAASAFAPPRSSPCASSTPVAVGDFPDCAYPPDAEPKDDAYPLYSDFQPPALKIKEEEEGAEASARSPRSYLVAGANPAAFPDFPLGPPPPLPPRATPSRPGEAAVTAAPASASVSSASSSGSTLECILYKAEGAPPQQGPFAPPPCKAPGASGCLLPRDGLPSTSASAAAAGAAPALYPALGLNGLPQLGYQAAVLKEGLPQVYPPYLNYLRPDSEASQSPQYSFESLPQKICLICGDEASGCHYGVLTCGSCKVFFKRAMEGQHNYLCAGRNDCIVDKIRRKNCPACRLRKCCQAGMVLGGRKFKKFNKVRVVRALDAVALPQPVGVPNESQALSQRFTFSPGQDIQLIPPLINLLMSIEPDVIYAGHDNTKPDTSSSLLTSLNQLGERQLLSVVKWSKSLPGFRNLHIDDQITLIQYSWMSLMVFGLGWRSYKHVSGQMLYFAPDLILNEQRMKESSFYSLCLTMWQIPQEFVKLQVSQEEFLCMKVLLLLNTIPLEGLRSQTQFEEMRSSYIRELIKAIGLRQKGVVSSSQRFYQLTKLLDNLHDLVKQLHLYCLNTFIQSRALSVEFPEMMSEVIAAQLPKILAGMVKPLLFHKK

Test [11] shares this target. The test is described as follows: qHTS assay to identify small molecule antagonists of the progesterone receptor (PR) signaling pathway (AID 1346795; active = well fitted inhibition curve with a large enough effect in the signal ratio in the repeat runs, not every such curve was filed as active; the % refers to the signal ratio). The procedure, abridged:
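Screening used a GripTite HEK293T line with PR-responsive UAS-beta-lactamase. Cells were challenged with compound in the presence of 1 nM R5020 final for 16 hr at 37C; B/G FRET substrate, 2 hr room temperature, fluorescence.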

The nature of test [12]: qHTS assay to identify small molecule antagonists of the progesterone receptor (PR) signaling pathway - cell viability counter screen (AID 1346798). Also: nearly all actives have a fitted effect of over 50% in size. Also: potency is read from the fitted curve at half-maximal effect. The procedure, abridged: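 Measures cytotoxicity in parallel with the PR antagonist reporter read: HEK293T PR-UAS-bla cells get compound and R5020 for 16 hr, and remaining viable cells are quantified by CellTiter-Glo luminescence.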

Test [13] is described as follows: qHTS assay to identify small molecule agonists of the progesterone receptor (PR) signaling pathway - cell viability counter screen (AID 1346799; calls by dose curve; also: nearly all actives have a fitted effect of over 45% in size). In outline:
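Using the same plates as the PR reporter screen, HEK293T PR-UAS-bla cells received compounds for 16 hr at 37C and were then lysed with CellTiter-Glo; luminescence was read 30 min later at room temperature.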

Test [14] in a line: qHTS assay to identify small molecule antagonists of the TGF-beta/Smad signaling pathway - cell viability counter screen (AID 1346824). Also: nearly all actives have a fitted effect of over 50% in size. Also: potency is read from the fitted curve at half-maximal effect. In outline: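 SBE-bla HEK 293T cells, incubated overnight, then compound plus 0.25 ng/mL TGF-beta1 (stock added) for 5 hr at 37 C. Viability was read in the same wells by CellTiter-Glo luminescence after 30 min at room temperature.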
The nature of test [15]: qHTS assay to identify small molecule agonists of the TGF-beta/Smad signaling pathway - cell viability counter screen (AID 1346829). Also: nearly all actives have a fitted effect of over 45% in size. Also: potency is read from the fitted curve at half-maximal effect. The procedure, abridged: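 Luminescence from CellTiter-Glo, read after a 30 min room-temperature incubation, gives cell viability of SBE-bla HEK 293T cells treated 5 hr with compounds at 37 C.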
Test [16] can be described thus: qHTS assay to identify small molecule agonists of the TGF-beta/Smad signaling pathway (AID 1346859; active = well fitted activation curve with a large enough effect in the signal ratio in the repeat runs, not every such curve was filed as active; the % refers to the signal ratio; also: series mostly up to about 77 µM). The procedure, abridged: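 Beta-lactamase reporter activity downstream of Smad binding elements was measured in stably transfected HEK 293T cells; compounds were incubated for 5 hr, substrate for 2 hr at room temperature.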
Test [17] deals with Thyrotropin-releasing hormone receptor (Homo sapiens) (UniProt P34981). The test is described as follows: qHTS assay to identify small molecule antagonists of the thyrotropin-releasing hormone receptor (TRHR) signaling pathway (AID 1346877; active = well fitted inhibition curve with a large enough effect in the repeat runs, not every such curve was filed as active; also: series mostly up to about 51 µM). The procedure, abridged:
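Overnight-plated (18 h, 37 °C) HEK293 cells expressing TRHR were dye-loaded 2 h, treated with compound, then stimulated with TRH at 1 nM final. Fluorescence intensity was captured every second for 3 min.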

The target is the same in test [18]. The test is described as follows: qHTS assay to identify small molecule agonists of the thyrotropin-releasing hormone receptor (TRHR) signaling pathway (AID 1346891; calls by dose curve;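 also: HEK293 cells expressing TRHR with calcium dye readout; series mostly up to about 58 µM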). The procedure, abridged:
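Overnight-plated (18 h, 37 °C, 5% CO2) TRHR-Hek293 cells; 2 h calcium dye at 37 °C; compound in DMSO; 3-min kinetic fluorescence read.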

The target in test [19] is Androgen receptor (Homo sapiens) (UniProt P10275). The test is described as follows: qHTS assay to identify small molecule agonists of the androgen receptor (AR) signaling pathway in the presence of an antagonist (AID 1259381; calls by dose curve; also: nearly all actives have a fitted effect of over 15% in size). In outline: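 Luminescent ONE-Glo read, 30min at room temperature, follows 16hr compound exposure (15 concentrations) of MDA-kb2 cells at 37C, 0% CO2, with nilutamide added at 3.0uM final.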
Sequence of Androgen receptor (Homo sapiens) (P10275 whole entry, looked up): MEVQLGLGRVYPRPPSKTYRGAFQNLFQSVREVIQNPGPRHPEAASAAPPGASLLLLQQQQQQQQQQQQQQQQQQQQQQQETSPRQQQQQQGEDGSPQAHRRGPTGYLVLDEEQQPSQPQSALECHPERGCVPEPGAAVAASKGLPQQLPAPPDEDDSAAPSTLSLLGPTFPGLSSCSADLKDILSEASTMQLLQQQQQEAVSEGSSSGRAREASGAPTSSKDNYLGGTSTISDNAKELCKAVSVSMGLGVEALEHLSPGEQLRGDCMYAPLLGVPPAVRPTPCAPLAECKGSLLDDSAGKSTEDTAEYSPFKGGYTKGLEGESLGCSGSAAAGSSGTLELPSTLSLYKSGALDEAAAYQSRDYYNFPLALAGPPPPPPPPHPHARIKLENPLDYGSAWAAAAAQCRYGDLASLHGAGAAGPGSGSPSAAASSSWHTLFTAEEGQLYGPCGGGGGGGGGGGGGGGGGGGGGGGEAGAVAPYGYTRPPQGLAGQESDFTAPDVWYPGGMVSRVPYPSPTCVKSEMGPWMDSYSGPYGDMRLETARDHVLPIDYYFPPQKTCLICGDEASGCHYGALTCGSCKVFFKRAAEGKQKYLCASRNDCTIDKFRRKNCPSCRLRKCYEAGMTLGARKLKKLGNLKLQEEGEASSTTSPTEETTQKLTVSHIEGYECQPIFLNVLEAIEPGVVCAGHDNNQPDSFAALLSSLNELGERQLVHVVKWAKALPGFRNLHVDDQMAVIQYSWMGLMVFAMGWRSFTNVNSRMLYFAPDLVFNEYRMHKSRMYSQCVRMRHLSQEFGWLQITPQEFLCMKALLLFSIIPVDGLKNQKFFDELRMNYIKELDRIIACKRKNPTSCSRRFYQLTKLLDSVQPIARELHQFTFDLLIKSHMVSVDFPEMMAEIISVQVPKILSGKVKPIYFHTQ

The target in test [20] is Estrogen receptor (Homo sapiens) (UniProt P03372). The test is described as follows: qHTS assay to identify small molecule agonists of the estrogen receptor alpha (ER-alpha) signaling pathway in the presence of an antagonist (AID 1259383; calls by dose curve; also: top concentration of the series differs between compounds; nearly all actives have a fitted effect of over 15% in size). In outline: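 Quantitative HTS confirmation: compounds titrated at 15 concentrations onto estrogen-deprived VM7Luc4E2 cells carrying a four-ERE luciferase construct, with ICI-182,780 present at 10.0nM final. Signal is luminescence after 22hr exposure.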
Sequence of Estrogen receptor (Homo sapiens) (P03372 whole entry, looked up): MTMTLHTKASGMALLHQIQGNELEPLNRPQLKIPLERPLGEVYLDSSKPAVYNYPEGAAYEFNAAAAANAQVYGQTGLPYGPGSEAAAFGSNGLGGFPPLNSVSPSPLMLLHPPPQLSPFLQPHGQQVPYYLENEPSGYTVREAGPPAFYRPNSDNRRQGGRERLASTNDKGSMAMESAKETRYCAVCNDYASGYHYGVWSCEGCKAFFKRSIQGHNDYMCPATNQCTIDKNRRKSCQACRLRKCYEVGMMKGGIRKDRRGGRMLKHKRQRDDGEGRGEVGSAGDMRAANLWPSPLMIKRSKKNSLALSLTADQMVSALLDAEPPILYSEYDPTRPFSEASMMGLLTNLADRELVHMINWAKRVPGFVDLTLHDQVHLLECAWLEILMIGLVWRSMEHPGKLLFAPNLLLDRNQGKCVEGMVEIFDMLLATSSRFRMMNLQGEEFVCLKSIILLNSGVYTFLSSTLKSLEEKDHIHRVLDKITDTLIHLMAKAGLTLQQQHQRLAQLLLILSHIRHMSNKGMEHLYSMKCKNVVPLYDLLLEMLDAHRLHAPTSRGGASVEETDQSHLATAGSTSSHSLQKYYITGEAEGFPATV

Where “and” joins values, the source holds several entries; their conditions need not be identical. Identical values can stand only once. Inconclusive results are not listed. Some compounds were tested as several samples or in several runs, with calls that do not always agree. Calls of active or inactive are those of the source. Unless noted, calls follow the shape of the dose curve; as a rule, active = well fitted curve in the direction sought with a large enough effect in the repeat runs; inconclusive = weak or mixed curves; inactive = no such curve, though single readings can be large; an effect the other way counts as inactive or inconclusive.
% is scaled to controls: 0 for no effect and ±100 for the full control effect.

Sequence of Thyrotropin-releasing hormone receptor (Homo sapiens) (P34981 whole entry, looked up): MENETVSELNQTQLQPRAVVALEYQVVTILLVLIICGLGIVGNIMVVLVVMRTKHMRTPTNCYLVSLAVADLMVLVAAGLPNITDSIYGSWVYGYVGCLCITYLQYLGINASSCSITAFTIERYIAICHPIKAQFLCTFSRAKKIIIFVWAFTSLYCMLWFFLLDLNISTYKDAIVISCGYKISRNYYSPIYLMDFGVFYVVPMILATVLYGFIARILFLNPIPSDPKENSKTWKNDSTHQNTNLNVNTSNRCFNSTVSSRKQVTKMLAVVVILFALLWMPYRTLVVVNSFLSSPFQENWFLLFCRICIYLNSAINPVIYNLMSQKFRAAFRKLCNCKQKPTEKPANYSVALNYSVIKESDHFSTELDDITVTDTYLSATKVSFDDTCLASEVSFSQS
Sequence of Thyrotropin receptor (Homo sapiens) (P16473 whole entry, looked up): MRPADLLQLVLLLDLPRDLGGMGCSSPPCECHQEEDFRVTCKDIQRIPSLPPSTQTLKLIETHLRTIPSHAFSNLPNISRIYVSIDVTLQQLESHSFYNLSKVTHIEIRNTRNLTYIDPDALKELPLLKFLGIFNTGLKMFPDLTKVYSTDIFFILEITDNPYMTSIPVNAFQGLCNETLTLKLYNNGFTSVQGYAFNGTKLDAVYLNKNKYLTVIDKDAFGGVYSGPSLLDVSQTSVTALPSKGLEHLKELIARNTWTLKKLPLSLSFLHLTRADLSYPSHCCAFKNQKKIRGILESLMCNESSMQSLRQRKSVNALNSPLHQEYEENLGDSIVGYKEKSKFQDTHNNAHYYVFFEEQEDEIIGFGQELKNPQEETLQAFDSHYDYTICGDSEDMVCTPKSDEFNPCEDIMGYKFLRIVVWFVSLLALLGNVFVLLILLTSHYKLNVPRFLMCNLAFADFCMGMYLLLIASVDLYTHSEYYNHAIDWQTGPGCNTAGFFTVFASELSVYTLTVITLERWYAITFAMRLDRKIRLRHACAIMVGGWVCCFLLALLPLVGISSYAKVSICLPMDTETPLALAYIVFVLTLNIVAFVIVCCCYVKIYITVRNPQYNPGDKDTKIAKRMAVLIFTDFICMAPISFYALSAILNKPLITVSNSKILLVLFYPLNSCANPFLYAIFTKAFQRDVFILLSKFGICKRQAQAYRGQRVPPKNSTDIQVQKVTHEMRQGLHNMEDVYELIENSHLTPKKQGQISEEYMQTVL

Turning to `ClC(Cl)(Cl)Br`, the Potency entry in [1], in [2], in [4], in [5], in test [6] and in test [7] was “inactive” throughout. Moreover, the Potency entry in test [8], in [9], in test [10], in test [11], in test [12] and in [13] was “inactive” throughout. Besides, the Potency entry in test [14], in test [15], in [16] and in test [17] was “inactive” in each case. The activity, negative = inhibition in test [3] is -1.76% [at 19 µM] (inactive). In addition, in [18], the molecule was classed as inactive.
On to `[CH3][Sn]([Cl])([Cl])[Cl]`, for which the Potency result in [1], in test [2], in test [3], in test [4], in test [5] and in [6] was “inactive” each time. For the same molecule, the Potency entry in [7], in [8], in [9], in test [10], in test [11] and in test [12] was “inactive” each time. Further, the Potency entry in test [13], in [14], in test [15] and in test [17] was “inactive” in each case.
`CCOP(=O)(OCC)OCC`: the Potency result in test [1], in test [2], in [3], in test [4], in test [5] and in [6] was “inactive” in each case. Besides, the Potency result in [7], in [8], in test [9], in test [10], in test [11] and in test [12] was “inactive” each time. The Potency result in test [13], in test [15], in [16] and in [17] was “inactive” throughout.
As to `COP(=S)(OC)SCn1nnc2ccccc2c1=O`, the Potency in test [1] is 30 µM (active) and inactive. For the same molecule, the Potency entry in test [2], in [4], in test [6], in test [20], in [7] and in test [8] was “inactive” throughout. The Potency entry in test [9], in [10], in test [12], in test [13], in [14] and in test [15] was “inactive” each time. Moreover, the Potency entry in test [17] is “inactive”. For the same molecule, the outcome in [19] was inactive.
Take `CCCCCCCC[N+](C)(CCCCCCCC)CCCCCCCC`: the Potency in test [1] was 193 nM (active) and 48.6 nM (active) and 306 nM (active); in [3], 17.2 µM (active); in test [4] it was 12.2 µM (active) and 2.73 µM (active) and 24.3 µM (active); in test [5], 12.2 µM (active) and 27.3 µM (active) and 30.6 µM (active); in test [6], 12.2 µM (active) and 43.3 µM (active) and 24.3 µM (active); in test [9], 21.6 µM (active) and 6.87 µM (active) and 30.6 µM (active). Moreover, the Potency was 30.6 µM (active) in [12]; 15.5 µM (active) and 49 µM (active) in test [14]; 49 µM (active) in test [15]. The Potency entry in [20], in test [7], in test [8] and in test [10] was “inactive” throughout.
As to `CSc1nc(NC(C)C)nc(NC(C)C)n1`, the Potency in test [1] is 766 nM (active). Moreover, the Potency entry in [2], in [3], in test [4], in [5], in [6] and in test [20] was “inactive” in each case. The Potency result in test [9], in test [10], in test [12], in test [13], in [15] and in test [17] was “inactive” each time.
For the molecule `NC(=O)CN1CCCC1=O`, the Potency entry in test [1], in test [2], in test [3], in [4], in test [5] and in test [6] was “inactive” each time. The Potency entry in test [9], in test [10], in test [11], in test [12], in test [13] and in [14] was “inactive” in each case. Also, the Potency entry in [15], in test [16] and in test [17] was “inactive” throughout. Moreover, the molecule was called inactive in test [18].
